The values that follow come from PubChem BioAssay.

Active and inactive are the calls of the source. No rule for the calls is given here.

The experiment relates to Aerobactin synthetase IucA (Klebsiella pneumoniae, hypervirulent). The experiment can be described thus: biochemical IucA inhibition screen of LOPAC library by absorbance (AID 1346212).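 Also: 100% = no compound wells and 0% = no enzyme wells.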 Particulars: IucA enzyme assay, absorbance (OD) readout; hits give low values;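 tested at 8 µM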.
Broadly, the remaining activity is the signal under treatment as a percentage of the control signal. For `C[C@@]12C(=O)OC(=O)[C@]1(C)[C@H]1CC[C@@H]2O1`, the remaining activity was 118% (inactive).

With `COc1cccc2c1[C@@H]1CN(CCCCn3c(=O)[nH]c4c(sc5ncc(-c6ccccc6)nc54)c3=O)C[C@@H]1CO2`, the remaining activity was 98.2% (inactive).

Take `CC(C)NC[C@@H](O)c1ccc(O)c(O)c1`: the remaining activity was 119% (inactive).

For `CN1CCN(c2nc3cc(C(F)(F)F)ccc3n3cccc23)CC1`, the remaining activity was 94.3% (inactive).

Turning to `CCNC(=O)[C@H]1O[C@@H](n2cnc3c(N)nc(NCCc4ccc(CCC(=O)O)cc4)nc32)C(O)[C@H]1O` (stereo not given in full), the remaining activity is 109% (inactive).

Regarding `O=c1[nH]ccc2c(O)cccc12`, the remaining activity is 117% (inactive).

Turning to `C[C@@H](NC(=O)/C(C#N)=C/c1ccc(O)c(O)c1)c1ccccc1`, the remaining activity is 97.8% (inactive).

In the case of `COc1cc2c(cc1O)CC[C@@H]1[C@@H]2CC[C@]2(C)[C@@H](O)CC[C@@H]12`, the remaining activity was 116% (inactive).

Regarding `Cc1ccc(C(=O)O[C@H](C(=O)O)[C@@H](OC(=O)c2ccc(C)cc2)C(=O)O)cc1` (tested in a mixture with another compound), the remaining activity was 112% (inactive).

On to `CCCCCCCCCCCCCCCC(=O)OC(CC(=O)O)C[N+](C)(C)C` (stereo not given), for which the remaining activity is 116% (inactive).

Turning to `CC(C)(C)NC(=O)[C@H]1CC[C@H]2[C@@H]3CC[C@H]4NC(=O)C=C[C@]4(C)[C@H]3CC[C@]12C`, the remaining activity was 119% (inactive).

Turning to `CSC(N)=NCCC[C@H](N)C(=O)O`, the remaining activity was 123% (inactive).

In the case of `N#C/C(=C\c1ccc(O)c(O)c1)C(=O)NCCc1ccccc1`, the remaining activity is 102% (inactive).

Take `O=C(O)CN(CCOCCOCCN(CC(=O)O)CC(=O)O)CC(=O)O`: the remaining activity was 88.2% (inactive).

For the compound `Oc1ccc(C2CNCc3sccc32)cc1O` (stereo not given), the remaining activity was 99.3% (inactive).

Regarding `C[C@]12CC[C@@H]3c4ccc(O)cc4C[C@@H](CCCCCCCCCS(=O)CCCC(F)(F)C(F)(F)F)[C@H]3[C@@H]1CC[C@@H]2O` (stereo not given in full), the remaining activity is 115% (inactive).

Turning to `O=C1CCC(c2ccc(-n3ccnc3)cc2)=NN1`, the remaining activity is 111% (inactive).

As for `NCCNC(=O)c1ccc(Cl)cc1`, the remaining activity is 88.1% (inactive).

Turning to `O=c1[nH]c(=O)n([C@H]2C[C@H](O)[C@@H](CO)O2)cc1Br`, the remaining activity was 96.4% (inactive).

On to `CCN1CCC[C@H]1CNC(=O)c1cc(S(N)(=O)=O)ccc1OC`, for which the remaining activity was 122% (inactive).

Regarding `OC(CN1CCC(Cc2ccc(F)cc2)CC1)c1ccc(Cl)cc1` (stereo not given), the remaining activity is 99.6% (inactive).

For the compound `Nc1ncnc2c1c(-c1ccc(Oc3ccccc3)cc1)cn2C1CCCC1`, the remaining activity is 122% (inactive).

In the case of `Cn1c(=O)c2[nH]c(-c3ccc(S(=O)(=O)O)cc3)nc2n(C)c1=O`, the remaining activity was 117% (inactive).

For the compound `CSC(=N)N`, the remaining activity is 123% (inactive).

Turning to `NC1(C(=O)O)CCCCC1`, the remaining activity is 125% (inactive).

`O=c1onc2cnc3ccccc3n12`: the remaining activity is 112% (inactive).

As for `CN(CC[C@@H](Oc1ccc(C(F)(F)F)cc1)c1ccccc1)CC(=O)O`, the remaining activity was 118% (inactive).

Regarding `CCCCCCCCCCCCCCCCCC(=O)OC(CC(=O)O)C[N+](C)(C)C` (stereo not given), the remaining activity is 96.1% (inactive).

Turning to `N[C@@H](Cc1ccc(O)c(I)c1)C(=O)O`, the remaining activity is 121% (inactive).

`Nc1ncnc2c1nc(Br)n2C1OC2COP(=O)(O)O[C@@H]2C1O` (stereo not given in full): the remaining activity was 113% (inactive).

`CC(C)NC[C@H](O)COc1cccc2[nH]ccc12`: the remaining activity was 116% (inactive).

On to `NCCNS(=O)(=O)c1cccc2c(Cl)cccc12`, for which the remaining activity is 96.1% (inactive).

Take `COc1cc(N)c(Cl)cc1C(=O)OCCN1CCCCC1`: the remaining activity is 110% (inactive).

Consider `NCCCNCCCCNCCCN`, for which the remaining activity was 108% (inactive).

As for `CNCCC(Oc1ccccc1OC)c1ccccc1` (stereo not given), the remaining activity is 104% (inactive).

Take `CC(CCc1ccc(O)cc1)NCCc1ccc(O)c(O)c1` (stereo not given): the remaining activity was 98.4% (inactive).

Take `CNCC[C@@H](Oc1ccc(C(F)(F)F)cc1)c1ccccc1`: the remaining activity was 105% (inactive).

Turning to `Cn1c(=O)[nH]c2ncn(C)c2c1=O`, the remaining activity is 113% (inactive).

Take `N=C(N)SCCc1cnc[nH]1`: the remaining activity was 122% (inactive).

As for `CC[N+](C)(C)Cc1ccccc1Br`, the remaining activity is 108% (inactive).
